The results in this text go back to PubChem BioAssay (NCATS).

A number with no mark means an inactive call. Records with an inconclusive call do not appear. Activity calls are given as the source filed them. Unless noted, calls follow the shape of the dose curve; as a rule, active = well fitted curve in the direction sought with a large enough effect; inconclusive = small, poorly fitted or top-dose-only effect, or another doubt; inactive = no such curve, though single readings can be large; an effect the other way counts as inactive or inconclusive.

The target in assay [1] is Lysosomal acid glucosylceramidase (Homo sapiens) (UniProt P04062). Briefly: Glucocerebrosidase-p2 (AID 348; in the data active = potency below about 10 µM; also: potency is read from the fitted curve at half-maximal effect). Particulars: purified GBA, blue fluorogenic substrate, 40 min. In short, it runs like this:
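Normal human glucocerebrosidase (0.2 nM) with blue fluorogenic substrate (80 uM final) in citrate/phosphate pH 5.9 with 10mM sodium taurocholate, 0.01% tween-20; 40 min RT, NaOH/glycine stop; fluorescence Ex 365/Em 440; AC50 from a titration from 0.6 nM upwards.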

Assay [2] deals with Cytochrome P450 1A2 (Homo sapiens) (UniProt P05177). The assay is described as follows: p450-cyp1a2 (AID 410; calls by dose curve; also: potency is read from the fitted curve at half-maximal effect). Particulars: recombinant CYP1A2, luciferin-ME demethylation, luminescence; series mostly up to 57 µM. In short, it runs like this:
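O-Demethylation of luciferin 6' methyl ether by human CYP1A2 is monitored as luciferase luminescence. Substrate sits at Km (100uM); enzyme is 20nM. Values are scaled to 57 uM furafylline as maximal inhibition.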

A short description of assay [3]: NFAT Signaling Pathway (AID 444; active = well fitted curve in either direction with a large enough effect, not every such curve was filed as active;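 also: carbachol stimulus at about its EC50 of 1 µM final; % is scaled to controls: 0 for no effect and ±100 for the full control effect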). Particulars: Jurkat NFAT-bla M1, carbachol, beta-lactamase ratio, 5 h; at 7.69 µM (top of the series) unless noted. An outline of the steps:
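Read-out: CCF4 FRET ratio (460 nm/530 nm) after 1 h RT dye loading, used for %activity and AC50 from titration series. Cells: Jurkat NFAT-β-lactamase/M1 line, treated with compound plus 1 uM carbachol for 5 h, 37 °C.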

Assay [4] is described as follows: Stat Signaling Pathway (AID 446; active = well fitted curve in either direction with a large enough effect, not every such curve was filed as active;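 also: ME-180 cervical cancer cells given 40 pM IL-6 alongside compound; SIE-controlled beta-lactamase reporter measured as 460/530 nm FRET emission ratio; % is scaled to controls: 0 for no effect and ±100 for the full control effect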). Particulars: ME-180 SIE beta-lactamase reporter, IL-6 stimulated, 5 h; at 7.69 µM (top of the series) unless noted. An outline of the steps:
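Overnight-plated ME-180 cells bearing a STAT Inducible Element beta-lactamase reporter; 5 h co-exposure to compound and 40 pM IL-6; values normalized to 300 pM IL-6 and 125 nM JAK inhibitor controls.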

Assay [5] deals with Glucocorticoid receptor (Homo sapiens) (UniProt P04150). The assay is described as follows: GR-EFC Redistribution (AID 451; calls by dose curve; also: potency is read from the fitted curve at half-maximal effect). Particulars: CHO-K1 GR-EFC translocation, beta-gal luminescence, 2 h. In short, it runs like this:
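Translocation of GR-ED fusion to nuclear EA restores b-gal, read by luminescence after 1 h room-temperature detection. Engineered CHO-K1 biosensor cells, 1,000/well, exposed 2 h at 37 C to titrations up to 46 uM final.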

In assay [6] the target is Mitogen-activated protein kinase 10 (Mus musculus) (UniProt Q61831). Briefly: JNK3 AlphaScreen Assay (AID 530; active = well fitted curve in either direction with a large enough effect, not every such curve was filed as active;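 also: kinase came from lysate of stimulated human HepG2 cells; signal reports phosphorylation of biotinylated GST-cJun 1-79 at Ser73 with 10 µM ATP; % is scaled to controls: 0 for no effect and ±100 for the full control effect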). Particulars: JNK3 lysate, c-Jun phosphorylation; series mostly up to 57.1 µM. In short, it runs like this: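 qHTS titrations with 15 min compound pre-incubation before adding ATP (10 uM final). Read-out: AlphaScreen of Ser73-phosphorylated biotin-GST-cJun using HepG2 lysate JNK3 activated by IL-1β and TNFα.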
(In general: Alpha assays give light when donor and acceptor beads are brought close together.)

Assay [7] addresses 3',5'-cyclic-AMP phosphodiesterase 4B (Homo sapiens) (UniProt Q07343). Briefly: qHTS Assay for Inhibitors of PDE-IV (AID 607; active = well fitted activation curve with a large enough effect in the main read-out, with a control signal flat, not every such curve was filed as active; also: % of control where 0% means no effect). Particulars: HEK293 ACTOne CNG channel cells, membrane potential fluorescence; series mostly up to 22.9 µM. In short, it runs like this:
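Live HEK293 cells with a modified cyclic nucleotide-gated (CNG) channel report intracellular cAMP via membrane-potential dye fluorescence (ex 535/em 590 nm). Endogenous PDE-IV was targeted. Compounds were tested at up to 22.9 uM final; RO 20-1724 100 uM served as control.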
In general terms: In qHTS, concentration-response curves come from the screen itself.

The target in assay [8] is Cytochrome P450 3A4 (Homo sapiens) (UniProt P08684). Briefly: qHTS Assay for Inhibitors and Substrates of Cytochrome P450 3A4 (AID 884). Also: potency is read from the fitted curve at half-maximal effect; nearly all actives have a fitted effect of over 50% in size. Particulars: recombinant CYP3A4, Luciferin-PPXE luminescence; series mostly up to 57.1 µM. An outline of the steps: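 Luminescent readout of luciferin produced by CYP3A4 (20 nM) dealkylation of Luciferin-PPXE, 25 uM (its KM). NADPH-driven reaction ran 60 min at RT after 10 min compound preincubation; data scaled to 57 uM ketoconazole as 100% inhibition.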

Assay [9] shares this target. Briefly: qHTS Assay for Activators of Cytochrome P450 3A4 (AID 885). Also: nearly all actives have a fitted effect of over 65% in size. Particulars: recombinant CYP3A4, Luciferin-PPXE luminescence, 60 min; series mostly up to 57.1 µM. An outline of the steps:
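Using 20nM recombinant human CYP3A4 in potassium phosphate (200mM), substrate Luciferin-PPXE at 25uM, luminescent luciferin detection followed a 60-min RT NADPH reaction; data scaled to 57 uM ketoconazole.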

Assay [10] addresses Cytochrome P450 2D6 (Homo sapiens) (UniProt P10635). The assay is described as follows: qHTS Assay for Inhibitors and Substrates of Cytochrome P450 2D6 (AID 891). Also: potency is read from the fitted curve at half-maximal effect; nearly all actives have a fitted effect of over 60% in size. Particulars: recombinant CYP2D6, luciferin-ME EGE luminescence; series mostly up to 57.1 µM. An outline of the steps: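 Luminescent read-out of luciferin formed by 5 nM human CYP2D6 demethylating 30 uM Luciferin-ME EGE (Km level) over 60 min at room temperature after NADPH regeneration addition. Data normalized to full inhibition by 1.43 uM quinidine.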

Assay [11] concerns the target Dual specificity protein kinase CLK4 (Homo sapiens) (UniProt Q9HAZ1). Briefly: qHTS Assay for Inhibitors of CDC-like Kinase 4 (Kinase-Glo Assay) (AID 1770). Also: potency is read from the fitted curve at half-maximal effect; nearly all actives have a fitted effect of over 65% in size. Particulars: recombinant Clk4, Kinase-Glo ATP depletion luminescence; series mostly up to 66.7 µM. An outline of the steps:
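Readout: Kinase-Glo luminescence from ATP left after a 4.5 h room-temperature reaction of 25 nM Clk4 with 100 uM RS peptide and 1 uM ATP (final). Buffer: 25 mM Tris pH 7.5, 10 mM MgCl2.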

For assay [12] the target is unchanged. Briefly: qHTS Assay for Inhibitors of CDC-like Kinase 4 (ADP-Glo Assay) (AID 1771). Also: potency is read from the fitted curve at half-maximal effect; nearly all actives have a fitted effect of over 70% in size. Particulars: recombinant CLK4, ADP-Glo luminescence; series mostly up to 80 µM. An outline of the steps:
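Compounds are pin-transferred onto substrate mix (100 uM RS peptide, 1 uM ATP), then 25 nM Clk4 is added. After 1 hr at room temperature, ADP-Glo reagent runs 45 min, detection reagent 30 min, then luminescence is read.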

Assay [13] has as its target Ubiquitin carboxyl-terminal hydrolase 1 (Homo sapiens) (UniProt O94782). The assay is described as follows: Inhibitors of USP1/UAF1: Pilot qHTS (AID 504865). Also: nearly all actives have a fitted effect of over 35% in size. Also: potency is read from the fitted curve at half-maximal effect. Particulars: purified USP1/UAF1, Ub-rhodamine cleavage fluorescence; series mostly up to 54.9 µM. In short, it runs like this:
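1nM USP1/UAF1 + cpd, 15 min RT; start w/ Ub-Rho 150nM final; kinetic FL 480/540 nm, 6 reads q60 s. Buffer 50mM HEPES pH 7.8, 0.5mM EDTA, 1mM TCEP, 0.01% Tween-20, 0.1 mg/ml BSA.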

A short description of assay [14]: Primary qHTS for small molecule stabilizers of the endoplasmic reticulum resident proteome: Secreted ER Calcium Modulated Protein (SERCaMP) assay (AID 1508630). Also: % is scaled to controls: 0 for no effect and ±100 for the full control effect. Particulars: SH-SY5Y GLuc-SERCaMP (Gaussia luciferase released on ER calcium loss) secretion, thapsigargin, luminescence; series mostly up to 38.4 µM. In short, it runs like this: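 The SH-SY5Y reporter protocol was run at 3 concentrations up to 38.3 uM (primary) or 11 concentrations (follow-up): 16 h compound, 100 nM thapsigargin for 4 h, then extracellular luciferase luminescence.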

The target of assay [15] is Glucocorticoid receptor (Homo sapiens) (UniProt P04150). Briefly: GR-GFP Redistribution (AID 450;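 active = compounds whose dose series gives a full or clear partial fitted curve of increased nuclear translocation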; also: potency is read from the fitted curve at half-maximal effect). Particulars: U2OS GR-GFP nuclear translocation, laser cytometry, 2 h.
In assay [16] the target is Cytochrome P450 2C19 (Homo sapiens) (UniProt P33261). The assay is described as follows: qHTS Assay for Inhibitors and Substrates of Cytochrome P450 2C19 (AID 899). Also: potency is read from the fitted curve at half-maximal effect; nearly all actives have a fitted effect of over 60% in size. Particulars: recombinant CYP2C19, luciferin-H EGE luminescence; series mostly up to 57.1 µM. In short, it runs like this: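 5nM enzyme + 10uM Luciferin-H EGE (=KM), 50mM KPO4; cpd pin-transferred, 10 min 37C; NADPH regen, 60 min 37C; stopped w/ luciferin detection reagent, 20 min; luminescence. Normalized to 57uM ketoconazole (AC100).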

The nature of assay [17]: AP1 Signaling Pathway (AID 357; active = well fitted curve in either direction with a large enough effect, not every such curve was filed as active). Particulars: ME-180 AP-1-bla reporter, EGF-induced, beta-lactamase ratio, 5 h; at 7.69 µM (top of the series) unless noted. In short, it runs like this:
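AP-1-bla ME-180 cells, Opti-MEM + 0.5% dialyzed FBS, plated overnight 37 °C. Cpd titration + EC50 EGF, 5 h 37 °C. CCF4 2.5 h RT; ex 405, em 460/530 ratio → %activity, AC50.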

Assay [18] can be described thus: qHTS Assay for Identification of Small Molecule Agonists for Hypoxia Response Element Signaling Pathway (AID 914; active = well fitted activation curve with a large enough effect in the signal ratio, with a control signal flat, not every such curve was filed as active; the % refers to the signal ratio; also: % of control where 0% means no effect). Particulars: ME-180 (cervical carcinoma) HRE-bla reporter, beta-lactamase ratio, CoCl2, 17 h; activation: active compounds read high. In short, it runs like this:
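In Opti-MEM containing 0.5% dialyzed FBS and 10 mM HEPES, ME-180 HRE-bla cells received a compound titration and EC50 CoCl2. They were incubated 17 hours, then CCF4-loaded 2.5 hours at room temperature before ratio reading.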

Sequence of Cytochrome P450 3A4 (Homo sapiens) (P08684 whole entry, looked up): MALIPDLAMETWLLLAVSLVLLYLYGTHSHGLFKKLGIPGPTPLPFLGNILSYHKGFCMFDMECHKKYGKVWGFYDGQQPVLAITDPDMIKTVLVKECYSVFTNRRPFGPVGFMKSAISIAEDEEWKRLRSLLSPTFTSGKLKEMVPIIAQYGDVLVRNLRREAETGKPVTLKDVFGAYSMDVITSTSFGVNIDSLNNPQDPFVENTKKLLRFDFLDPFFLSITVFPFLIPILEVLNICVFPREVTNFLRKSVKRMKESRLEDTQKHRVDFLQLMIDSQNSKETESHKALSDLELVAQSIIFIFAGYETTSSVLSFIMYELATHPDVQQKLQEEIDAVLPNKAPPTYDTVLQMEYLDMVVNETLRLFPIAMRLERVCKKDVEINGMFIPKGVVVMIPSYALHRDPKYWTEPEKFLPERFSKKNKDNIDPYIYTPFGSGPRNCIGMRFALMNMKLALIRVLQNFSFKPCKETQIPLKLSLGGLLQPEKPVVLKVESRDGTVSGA
Sequence of 3',5'-cyclic-AMP phosphodiesterase 4B (Homo sapiens) (Q07343 whole entry, looked up): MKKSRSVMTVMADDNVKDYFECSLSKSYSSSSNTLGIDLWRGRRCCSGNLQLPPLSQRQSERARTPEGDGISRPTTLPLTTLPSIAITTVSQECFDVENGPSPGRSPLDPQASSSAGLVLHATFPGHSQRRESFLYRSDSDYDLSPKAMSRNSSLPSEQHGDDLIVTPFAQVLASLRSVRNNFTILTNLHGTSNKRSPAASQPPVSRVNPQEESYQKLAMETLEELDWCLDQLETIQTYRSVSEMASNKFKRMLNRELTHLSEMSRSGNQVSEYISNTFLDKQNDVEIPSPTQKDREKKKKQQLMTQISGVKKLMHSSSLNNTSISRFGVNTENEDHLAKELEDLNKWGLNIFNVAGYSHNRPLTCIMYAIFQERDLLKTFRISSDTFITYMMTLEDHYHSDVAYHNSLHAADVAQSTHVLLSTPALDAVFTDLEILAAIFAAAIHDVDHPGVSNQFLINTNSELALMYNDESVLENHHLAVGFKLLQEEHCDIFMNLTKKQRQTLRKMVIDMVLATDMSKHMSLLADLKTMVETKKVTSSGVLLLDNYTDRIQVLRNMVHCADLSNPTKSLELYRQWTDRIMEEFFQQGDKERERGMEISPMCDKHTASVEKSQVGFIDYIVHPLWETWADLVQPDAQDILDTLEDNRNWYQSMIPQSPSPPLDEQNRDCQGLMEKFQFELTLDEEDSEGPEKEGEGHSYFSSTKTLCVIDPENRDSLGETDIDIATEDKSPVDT
Sequence of Glucocorticoid receptor (Homo sapiens) (P04150 whole entry, looked up, the tested form may be a part): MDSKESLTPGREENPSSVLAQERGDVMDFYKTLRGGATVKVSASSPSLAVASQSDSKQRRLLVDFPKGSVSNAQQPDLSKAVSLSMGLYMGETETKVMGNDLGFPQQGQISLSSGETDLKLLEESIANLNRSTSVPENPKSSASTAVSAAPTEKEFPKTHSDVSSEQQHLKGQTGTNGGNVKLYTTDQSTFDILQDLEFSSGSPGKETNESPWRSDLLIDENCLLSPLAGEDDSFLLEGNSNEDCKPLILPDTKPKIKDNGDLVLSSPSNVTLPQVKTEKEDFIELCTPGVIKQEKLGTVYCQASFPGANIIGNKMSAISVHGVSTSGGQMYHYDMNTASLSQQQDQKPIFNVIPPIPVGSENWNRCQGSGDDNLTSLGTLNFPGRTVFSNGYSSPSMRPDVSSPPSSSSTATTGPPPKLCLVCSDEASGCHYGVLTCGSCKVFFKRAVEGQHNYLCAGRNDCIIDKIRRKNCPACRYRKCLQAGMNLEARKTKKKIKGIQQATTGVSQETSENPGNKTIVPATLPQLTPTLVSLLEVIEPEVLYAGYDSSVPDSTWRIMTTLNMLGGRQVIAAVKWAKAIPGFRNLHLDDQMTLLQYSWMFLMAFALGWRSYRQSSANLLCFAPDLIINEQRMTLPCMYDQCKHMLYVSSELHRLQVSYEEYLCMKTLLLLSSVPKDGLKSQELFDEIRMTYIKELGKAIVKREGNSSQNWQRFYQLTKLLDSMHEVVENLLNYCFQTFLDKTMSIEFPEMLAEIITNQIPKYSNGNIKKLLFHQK
Sequence of Ubiquitin carboxyl-terminal hydrolase 1 (Homo sapiens) (O94782 whole entry, looked up): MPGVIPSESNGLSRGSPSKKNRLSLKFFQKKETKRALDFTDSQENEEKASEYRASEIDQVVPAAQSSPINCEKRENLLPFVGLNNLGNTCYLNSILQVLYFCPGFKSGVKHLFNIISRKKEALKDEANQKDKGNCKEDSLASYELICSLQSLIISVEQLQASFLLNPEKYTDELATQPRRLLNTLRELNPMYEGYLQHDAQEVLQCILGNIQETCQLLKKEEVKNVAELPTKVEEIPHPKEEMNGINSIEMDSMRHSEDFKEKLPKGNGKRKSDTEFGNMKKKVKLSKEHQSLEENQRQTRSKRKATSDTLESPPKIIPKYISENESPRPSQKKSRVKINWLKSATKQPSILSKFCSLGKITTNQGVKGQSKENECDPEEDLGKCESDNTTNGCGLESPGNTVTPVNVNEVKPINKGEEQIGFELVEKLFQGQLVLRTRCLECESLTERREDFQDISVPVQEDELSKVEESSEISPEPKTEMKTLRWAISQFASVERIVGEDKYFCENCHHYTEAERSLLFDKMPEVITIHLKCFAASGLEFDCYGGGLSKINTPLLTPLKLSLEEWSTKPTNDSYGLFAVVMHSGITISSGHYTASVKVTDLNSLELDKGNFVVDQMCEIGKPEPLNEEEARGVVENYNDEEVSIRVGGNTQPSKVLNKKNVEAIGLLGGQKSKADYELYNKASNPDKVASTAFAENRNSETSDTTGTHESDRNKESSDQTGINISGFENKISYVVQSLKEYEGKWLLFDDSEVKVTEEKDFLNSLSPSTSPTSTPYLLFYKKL
Sequence of Cytochrome P450 1A2 (Homo sapiens) (P05177 whole entry, looked up): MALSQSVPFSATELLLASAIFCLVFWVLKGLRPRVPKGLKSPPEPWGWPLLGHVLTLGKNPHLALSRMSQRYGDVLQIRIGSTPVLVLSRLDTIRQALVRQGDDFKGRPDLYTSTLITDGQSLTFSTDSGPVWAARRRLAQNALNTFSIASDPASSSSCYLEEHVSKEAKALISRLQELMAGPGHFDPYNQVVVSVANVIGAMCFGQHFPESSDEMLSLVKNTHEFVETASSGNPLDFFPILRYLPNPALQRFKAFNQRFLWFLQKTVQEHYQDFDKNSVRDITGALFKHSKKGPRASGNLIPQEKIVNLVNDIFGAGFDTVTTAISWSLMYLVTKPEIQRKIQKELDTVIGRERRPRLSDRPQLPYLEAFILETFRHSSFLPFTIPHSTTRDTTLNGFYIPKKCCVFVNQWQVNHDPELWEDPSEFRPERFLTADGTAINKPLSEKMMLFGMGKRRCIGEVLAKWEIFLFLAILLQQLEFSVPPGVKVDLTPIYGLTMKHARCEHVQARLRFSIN
Sequence of Dual specificity protein kinase CLK4 (Homo sapiens) (Q9HAZ1 whole entry, looked up): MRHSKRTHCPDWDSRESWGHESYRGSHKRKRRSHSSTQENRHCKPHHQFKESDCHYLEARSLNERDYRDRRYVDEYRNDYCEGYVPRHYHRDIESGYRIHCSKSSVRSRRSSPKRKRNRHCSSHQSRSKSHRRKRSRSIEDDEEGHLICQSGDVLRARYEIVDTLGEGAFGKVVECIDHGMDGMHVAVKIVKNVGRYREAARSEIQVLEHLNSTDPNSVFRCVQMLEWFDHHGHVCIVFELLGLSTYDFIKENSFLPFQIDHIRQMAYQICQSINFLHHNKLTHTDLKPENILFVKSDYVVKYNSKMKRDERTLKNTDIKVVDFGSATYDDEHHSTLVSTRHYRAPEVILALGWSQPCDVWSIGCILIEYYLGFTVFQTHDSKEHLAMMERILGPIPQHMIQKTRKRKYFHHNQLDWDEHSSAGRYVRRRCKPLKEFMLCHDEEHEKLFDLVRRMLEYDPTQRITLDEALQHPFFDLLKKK
Sequence of Lysosomal acid glucosylceramidase (Homo sapiens) (P04062 whole entry, looked up): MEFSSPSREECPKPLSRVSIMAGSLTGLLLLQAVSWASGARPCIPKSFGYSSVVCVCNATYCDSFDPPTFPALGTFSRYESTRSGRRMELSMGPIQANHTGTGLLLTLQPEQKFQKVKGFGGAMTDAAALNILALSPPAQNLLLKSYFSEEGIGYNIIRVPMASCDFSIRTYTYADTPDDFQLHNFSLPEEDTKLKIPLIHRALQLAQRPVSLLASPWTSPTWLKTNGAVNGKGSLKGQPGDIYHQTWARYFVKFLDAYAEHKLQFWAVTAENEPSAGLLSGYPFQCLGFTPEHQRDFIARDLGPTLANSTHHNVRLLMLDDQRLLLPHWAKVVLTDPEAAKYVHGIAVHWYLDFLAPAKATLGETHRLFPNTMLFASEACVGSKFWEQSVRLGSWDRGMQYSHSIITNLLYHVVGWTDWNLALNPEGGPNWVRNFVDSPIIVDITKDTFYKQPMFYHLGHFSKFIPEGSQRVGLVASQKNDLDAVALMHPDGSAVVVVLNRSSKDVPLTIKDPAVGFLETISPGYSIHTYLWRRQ
Sequence of Cytochrome P450 2D6 (Homo sapiens) (P10635 whole entry, looked up): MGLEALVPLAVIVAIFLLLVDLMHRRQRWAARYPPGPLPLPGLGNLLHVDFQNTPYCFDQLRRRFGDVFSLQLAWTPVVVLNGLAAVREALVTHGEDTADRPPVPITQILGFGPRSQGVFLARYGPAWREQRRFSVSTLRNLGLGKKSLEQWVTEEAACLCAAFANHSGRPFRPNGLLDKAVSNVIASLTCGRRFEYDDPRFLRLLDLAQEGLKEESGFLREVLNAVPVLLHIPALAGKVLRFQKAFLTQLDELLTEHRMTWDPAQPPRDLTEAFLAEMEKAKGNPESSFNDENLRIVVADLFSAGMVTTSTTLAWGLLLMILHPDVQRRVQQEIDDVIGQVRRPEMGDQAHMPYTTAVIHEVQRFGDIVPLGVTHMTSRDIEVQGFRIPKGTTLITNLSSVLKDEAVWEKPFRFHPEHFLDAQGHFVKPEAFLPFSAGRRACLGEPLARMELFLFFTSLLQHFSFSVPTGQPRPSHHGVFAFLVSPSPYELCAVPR

For the compound `COc1ccc2[nH]cc(CCNc3ccnc(-c4cccnc4)n3)c2c1`, the Potency in [1] is more than 11.4 µM; in assay [2], 0.251 µM (active); in assay [5] it was more than 46 µM; in assay [8], 1.26 µM (active); in [10] it was 1.26 µM (active); in assay [11], 12.6 µM (active). Also, the Potency in assay [12] was 14.1 µM (active). Besides, in [3], the activity change, negative = inhibition was 11.3%. In addition, the activity, negative = inhibition in [4] was -3.13%. The Potency result in assay [6], in assay [7], in [9] and in assay [13] was “inactive” in each case. For the same compound, the result in assay [14] was inactive.

As for `COc1cccc(-c2nccc(NCc3ccccc3)n2)c1`, the Potency in assay [1] was more than 11.4 µM; in assay [2], 0.501 µM (active); in assay [15], more than 46 µM; in assay [5], more than 46 µM; in [8] it was 3.98 µM (active); in assay [16], 7.94 µM (active). Also, the Potency is 15.8 µM (active) in [11], 15.8 µM (active) in assay [12] and 25.1 µM (active) in [13]. Also, the activity change, negative = inhibition in assay [3] is 15.6%. Further, in assay [4], the activity, negative = inhibition was -13.5%. Moreover, the Potency result in [6] and in assay [9] was “inactive” in each case. Further, the result in assay [14] was inactive.

For `FC(F)(F)c1ccccc1-c1nc(-n2ccnc2)c2ccccc2n1`, the Potency in assay [1] was more than 11.4 µM; in assay [15], more than 46 µM; in [5], more than 46 µM; in [11], 15.8 µM (active); in [12], 17.8 µM (active). The activity change, negative = inhibition is 9.46% in assay [17] and 3.74% in assay [3]. The activity, negative = inhibition in assay [4] was -3.35%. Further, the Potency entry in [6], in assay [7] and in assay [13] was “inactive” throughout. For the same compound, the activation in assay [18] is 2.67%. Moreover, the result in assay [14] was inactive.

Turning to `CN1CCN(c2ncnc3ccc(-c4cccnc4)cc23)CC1`, the Potency in [1] was more than 11.4 µM; in assay [15] it was more than 46 µM; in assay [5], more than 46 µM; in [11], 12.6 µM (active); in assay [12] it was 14.1 µM (active). Further, the activity change, negative = inhibition in assay [17] is -5.19%; in [3], 17%. Further, the activity, negative = inhibition in assay [4] was 2.81%. For the same compound, the Potency entry in assay [6], in assay [7], in [9] and in assay [13] was “inactive” in each case. Moreover, in assay [18], the activation was -3.4%. Also, the outcome in assay [14] was inactive.

Consider `CN(C)c1ccc(-c2nc(-n3ccnc3)c3ccccc3n2)cc1`, for which the Potency was 8.28 µM (active) in assay [1]; 0.316 µM (active) in assay [2]; more than 46 µM in assay [15]; more than 46 µM in [5]; 0.631 µM (active) in assay [8]; 7.94 µM (active) in assay [10]. The Potency was 2.51 µM (active) in assay [16], 7.94 µM (active) in [11] and 11.2 µM (active) in assay [12]. Moreover, the activity, negative = inhibition in assay [4] was -23.3%. In addition, the Potency result in assay [6], in [7], in [9] and in assay [13] was “inactive” each time. For the same compound, in assay [14], the outcome was inactive.

`O=c1cnc2cnc(Oc3cccc(Cl)c3)nc2n1CCc1ccccc1`: the Potency is more than 11.4 µM in assay [1]; more than 9.22 µM in assay [15]; more than 46 µM in assay [5]; 2.24 µM (active) in assay [11]; 3.55 µM (active) in [12]. Also, the activity, negative = inhibition in [4] is -20.1%. For the same compound, the Potency entry in [6], in assay [7] and in assay [13] was “inactive” in each case. Besides, the result in assay [14] was inactive.
